# Screening data (PubChem BioAssay)
# HP1b binding inh: blocks HP1-beta chromodomain binding to methylated histone tails; AlphaScreen HP1-beta / biotin-H3K9me3 peptide binding; 390,000 compounds, 0.56% hits; Potency, µM (highest dose often 114 µM), for inactives: top-dose activity change, negative = inhibition, actives largely listed as inhibitors; P83916; AID 540317; note: nearly all actives have a fitted effect of over 70% in size
#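 Compound inhibition of the preformed complex between 50 nM HP1-beta and 50 nM biotinylated H3K9me3 peptide was read by AlphaScreen. Buffer was PBS pH 7.4 with 0.01% Tween-20. Incubations ran 30 min at room temperature, with 10 ug/mL donor/acceptor beads.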
# BAZ2B block: inhibitors of human BAZ2B bromodomain; Q9UIF8; AID 504333; AlphaScreen BAZ2B-H3K14Ac peptide displacement; 360,000 compounds, 4.4% hits; Potency, µM (top dose mostly 114 µM), without a hit: top-dose activity change, negative = inhibition, most hits filed as inhibitors; note: % is set by controls: 0 for no effect and ±100 for the full control effect; nearly all actives have a fitted effect of over 60% in size
#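 In this displacement format the biotinylated H3(5-23) peptide acetylated at Lys14 serves as ligand at 50 nM, with BAZ2B at 50 nM in PBS pH 7.4 containing 0.01% Tween-20. Donor and acceptor beads are 10 ug/mL final.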
# JMJD2A Tudor: JMJD2A Tudor domain (human) inhibition. 390,000 compounds, 4.4% hits. Potency, µM (series often up to 114 µM), for the others: at the highest dose activity change, negative = inhibition, actives largely listed as inhibitors. AlphaScreen JMJD2A-Tudor / H3K4me3 peptide binding. O75164; note: % is set by controls: 0 for no effect and ±100 for the full control effect; nearly all actives have a fitted effect of over 50% in size
# Target sequence (O75164 whole entry, looked up, the tested form may be a part): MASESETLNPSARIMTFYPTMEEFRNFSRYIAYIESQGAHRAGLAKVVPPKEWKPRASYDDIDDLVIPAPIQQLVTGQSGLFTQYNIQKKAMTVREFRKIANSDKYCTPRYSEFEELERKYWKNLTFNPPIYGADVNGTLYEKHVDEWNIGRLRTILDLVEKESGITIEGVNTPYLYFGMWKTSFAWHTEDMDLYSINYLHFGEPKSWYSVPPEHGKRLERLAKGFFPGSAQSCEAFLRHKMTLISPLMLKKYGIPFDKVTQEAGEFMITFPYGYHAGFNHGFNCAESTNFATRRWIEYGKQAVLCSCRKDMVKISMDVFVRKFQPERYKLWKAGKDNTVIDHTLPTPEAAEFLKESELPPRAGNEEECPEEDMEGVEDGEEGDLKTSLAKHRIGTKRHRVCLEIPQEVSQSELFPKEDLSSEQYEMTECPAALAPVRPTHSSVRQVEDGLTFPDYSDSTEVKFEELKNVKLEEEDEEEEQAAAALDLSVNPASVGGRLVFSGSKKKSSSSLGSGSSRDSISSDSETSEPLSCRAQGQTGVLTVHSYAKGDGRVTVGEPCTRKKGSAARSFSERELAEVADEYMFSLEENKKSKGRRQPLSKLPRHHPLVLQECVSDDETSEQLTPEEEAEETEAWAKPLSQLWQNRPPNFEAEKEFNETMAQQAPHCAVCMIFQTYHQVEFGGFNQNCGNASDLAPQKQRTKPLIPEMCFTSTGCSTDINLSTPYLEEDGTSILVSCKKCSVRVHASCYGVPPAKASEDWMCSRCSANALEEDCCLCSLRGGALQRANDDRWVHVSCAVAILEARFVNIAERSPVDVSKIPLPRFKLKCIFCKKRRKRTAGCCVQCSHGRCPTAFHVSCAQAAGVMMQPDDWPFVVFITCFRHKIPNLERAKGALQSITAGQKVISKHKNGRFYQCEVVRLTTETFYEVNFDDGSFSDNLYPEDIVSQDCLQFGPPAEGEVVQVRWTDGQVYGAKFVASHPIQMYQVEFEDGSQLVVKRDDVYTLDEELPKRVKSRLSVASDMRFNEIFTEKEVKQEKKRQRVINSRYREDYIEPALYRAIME
# Sfp inh: inhibitors of Bacillus subtilis Sfp phosphopantetheinyl transferase; Biochemical Sfp PPTase activity, qHTS; Potency, µM, for inactives: largest response in the series, negative = inhibition, most hits filed as inhibitors; AID 1490; Q9F4F7; 310,000 compounds, 3.5% hits;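 note: the enzyme is Sfp with the accession as filed and its product quenches rhodamine fluorescence; 0% = enzyme reaction without inhibitor and -100% = no enzyme wells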
#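 With Hepes-Na pH 7.6 buffer containing 10 mM MgCl2, Sfp (15 nM) modified BHQ-2-YbbR (12.5 uM) using rhodamine-CoA (5 uM). Two reads 30 minutes apart at 525/598 nm yielded each well's rate.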
# TDP1 inh: TDP1 (human) enzyme inhibition; Q9NUW8; recombinant TDP1, AlphaScreen DNA substrate cleavage; Potency, µM (series often up to 130 µM), for the others: at the top dose activity change, negative = inhibition, actives largely listed as inhibitors; 350,000 compounds, 0.28% hits; note: % is set by controls: 0 for no effect and ±100 for the full control effect; nearly all actives have a fitted effect of over 40% in size
#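 Recombinant human Tdp1 (E. coli-expressed, 1 nM final) preincubated with compounds 15 min at room temperature, then 5'-biotin/3'-phosphotyrosine-FITC DNA substrate (15 nM final) added for 5 min. AlphaScreen beads (10 ug/ml final) added 10 min; cleavage lowers signal.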
# G9a inh: inhibitors of human histone lysine methyltransferase G9a | Q96KQ7 | Potency, µM (top dose mostly 102 µM), for the others: at the highest dose activity, negative = inhibition, most hits filed as inhibitors | G9a H3K9 monomethylation, AlphaScreen, 2 h | 350,000 compounds, 8.8% hits; note: % is set by controls: 0 for no effect and ±100 for the full control effect; nearly all actives have a fitted effect of over 75% in size
#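 Methyltransferase reactions run at room temperature for 2 h (20 nM enzyme, 500 nM biotin-H3K9 peptide, 20 uM SAM) after a 15 min compound preincubation; product detected by AlphaScreen beads and anti-H3K9me1 antibody.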
# Starred values were filed as active, the others as inactive; ? = inconclusive; . = no result shown; [ ] = dose if it differs, or a comment. This is a sample that favours compounds with a hit; in the whole collection about 12% have one here. Calls come from the whole dose curve; as a rule, active = well fitted curve in the direction sought with a large enough effect; inconclusive = small, poorly fitted or top-dose-only effect, or another doubt; inactive = no such curve, though single readings can be large; an effect the other way counts as inactive or inconclusive. Potency is the fitted concentration of half-maximal effect.
SMILES,HP1b binding inh,BAZ2B block,JMJD2A Tudor,Sfp inh,TDP1 inh,G9a inh
CCCCNC(=O)CNC(=S)N(Cc1ccccc1)Cc1cccs1,16%,-10%,-11%,6%,-4%,-6%
Cc1cc(C)n2cc(CSc3ccc(Br)cc3)nc2n1,22%,?,-28%,-1%,-4%,-16%
CCOC(=O)Cc1csc(N/N=C\c2ccc(N(C)C)cc2)n1,-14%,11µM*,40µM*,?,.,45µM*
C/C=C(/C)C(=O)Nc1cccc(C2=NOC3(C2)C[C@@H](C(N)=O)N(C(=O)c2ccc(OC)cc2)C3)c1 (stereo not given in full),21%,-21%,-9%,5%,2%,0%[59 µM]
CCC(=O)Nc1ccccc1-c1nc2ccccc2n(CC(=O)Nc2ccccc2OC)c1=O,31%,-2%,3%,.,-6%,-10%[59 µM]
CC(C)C[C@@H](CN)NC(=O)c1nc[nH]c1C(=O)N[C@@H](C)C(=O)CNC[C@H](C)NC(=O)c1nc[nH]c1C(=O)N[C@@H](Cc1ccccc1)C(=O)O,52%,.,79µM*,.,.,.
CCC(CC)C(=O)Nc1c(C(=O)N2CCN(c3ccccc3F)CC2)oc2ccccc12,7%,?,-33%,.,6%,?
O=C(COC(=O)c1ccccc1Cl)Nc1ccc2[nH]c(=O)[nH]c2c1,2%,1%,-22%,.,-8%,-34%
CC(C)NC(=S)NNc1nc2ccccc2s1,50µM*,-34%,45µM*,2.5µM*,10%,2.2µM*
C=CCOc1ccc(/C=C2\N=C(C)OC2=O)cc1OC,-5%,-12%,-13%,4%,1%,.
CC(=O)Nc1ccc(NC(=O)C(C)OC(=O)CCC2CCCC2)cc1 (stereo not given),13%,3%,-10%,.,.,35µM*
CC1(c2cccc(Br)c2)NC(=O)N(CC(=O)NC2CCCCC2)C1=O (stereo not given),56%,7%,1%,.,0%,?
COc1ccc(S(=O)(=O)N2CCCC2C(=O)Nc2nnc(-c3cccnc3)s2)cc1 (stereo not given),-26%,-8%,-26%,-7%,2%,3.5µM*
Cc1ccc(N2C(=O)N(CC(=O)N3c4ccccc4CC3C)C(=O)C2C)cc1 (stereo not given),16%,-5%,-16%,.,10%,45µM*
CC1(C)CC(=O)C2=C(C1)N(Cc1ccco1)C(=O)C2(NC(=O)C1CCCCC1)C(F)(F)F (stereo not given),27%,-13%,-2%,25µM*,-2%,-43%[12.7 µM]
COC(Cc1n[nH]c(=S)n1-c1ccc(Cl)cc1)OC,17%,4%,14µM*,25%,-14%,?
Oc1cccnc1CN1CCCCC1,53%,.,-11%,.,.,.
Cc1cccc(Cn2cc(S(=O)(=O)c3ccccc3)c(=O)c3cc(F)c(N4CCOCC4)cc32)c1,58%,4%,-17%,.,6%,0%[59 µM]
COc1ccc(-n2c(C)cc(C(=O)Cn3nc(C(=O)O)c4ccccc4c3=O)c2C)cc1,-21%,-28%,-25%,-10%,-7%,?
O=C(CSc1nnc(-c2cccs2)n1-c1ccccc1)c1ccc2c(c1)OCCO2,26%,11%,-2%,-7%,2%,40µM*
Cc1cc(-c2ccc(S(=O)(=O)Nc3ccc(Cl)cc3C)cc2)on1,62%,-2%,15%,.,3%,?
COc1ccc(NS(=O)(=O)c2cc(N)ccc2N2CCOCC2)cc1,-16%,-15%,-25%,-18%,.,16µM*
CCC1CCCCN1Cc1ccc(CNC(=O)CCc2nnc3ccc(N4CCCCC4)nn23)o1 (stereo not given),55%,0%,-13%,9%,1%,.
O=S(=O)(c1cccnc1)N1CCn2cccc2C1c1ccccc1F (stereo not given),-17%,?,-26%,.,.,45µM*
CCn1cc(/C=C(\NC(=O)c2ccccc2Cl)C(=O)N2CCN(C)CC2)c2ccccc21,42%,-4%,-21%,18%,.,12%[12.7 µM]
SMILES,HP1b binding inh,BAZ2B block,JMJD2A Tudor,Sfp inh,TDP1 inh,G9a inh
CCC1(C)Nc2ccccc2C(=O)N1O (stereo not given),5%,-10%,?,-8%,5%,50µM*
Cc1cc(NS(=O)(=O)c2ccc3c(c2)CCC(=O)N3)ccc1F,.,.,-13%,.,1%,.
COc1ccc(C)cc1NC(=O)Cn1cc(S(=O)(=O)N2CCC(C)CC2)c2ccccc2c1=O,23%,-19%,-19%,.,2%,-23%[59 µM]
COc1ccc(N2CCN(C(=O)c3ccc(CS(=O)(=O)c4ccc(OC)cc4)o3)CC2)cc1,0%,?,-26%,3%,5%,40µM*
CCOc1ccccc1NC(=O)c1ccc2c(Cl)c3c(nc2c1)CCC3,26%,-10%,-12%,.,4%,-12%[59 µM]
COCCNC(=S)Nc1ccc2nc(N3CCCC3)cc(C)c2c1,-9%,-1%,-18%,-19%,2%,71µM*
C/C(=N\NC(=O)c1ccc(F)cc1)c1ccccn1,30%,10µM*,35µM*,9%,.,?
COc1ccc(N2CCN(C(=O)CCNS(=O)(=O)c3ccc(C)cc3)CC2)cc1,30%,-33%,-19%,5%,5%,50µM*
Cc1cccc(CSc2nc3c(cc2C#N)CCC3)c1,60%,58%,38%,-2%,-10%,-4%[59 µM]
C=CCNC(=O)/C(C#N)=C\c1cc(Cl)c(O)c(OCC)c1,9%,-15%,-11%,1%,3%,11µM*
COc1cc(CNc2ccc(N3CCOCC3)cc2)ccc1OCC(=O)NC(C)(C)C,-17%,-14%,?,-8%,.,.
Oc1ccc(/C=N/Nc2ccc(C(F)(F)F)cn2)c(O)c1,.,28µM*,.,16%,.,15%
O=C(COc1ccc2ccccc2c1)N1CCN(C(=O)c2ccc([N+](=O)[O-])cc2)CC1,36%,?,-14%,16%,5%,-9%
C/C(C/C(C)=C1/SC(=S)NC1=O)=C1\SC(=S)NC1=O,?,-16%,?,79µM*,.,28µM*
CCn1c(=S)[nH]c2cc(Cl)ccc21,47%,-8%,-13%,-8%,4%,.
COCc1cc(CN2CCN(C)CC2)c(O)c2ncccc12,21%,1.1µM*,7.9µM*,17%,-3%,-126%
O=C(NC(=S)NNC(=O)c1ccccc1O)c1ccccc1,6%,?,32µM*,10%,.,32µM*
C=CCSc1nc2sc3c(c2c(=O)n1CC)CCc1ccccc1-3,?,7%,?,1.8µM*,4%,?
